{"source": "PubChem BioAssay AID1159580", "about": "(chemical genetic matrix, 2015)", "experiment": "chemical genetic growth profiling, strain panel (AID 1159580);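 note: tested at 20 µM; growth read once vehicle control cultures reached saturation at 30 °C; 1 = growth at the plate median or of vehicle wells; lower values mean less growth of the strain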", "settings": "S. cerevisiae deletion strains, growth OD", "note": "Hit rate of the full screen: of about 5,500 compounds, about 2,000 (36%) were called active. Another 18% or so got no clear call; they are omitted. The list shows a part of the results. Unmarked numbers belong to inactive results. Cut-off read from the data, not from the text of the source: active = normalized growth mostly below about 0.91 (no sharp cut-off); inconclusive = no clear call, values can overlap the other calls; inactive = mostly above about 0.92.", "data": [{"smiles": "CSc1n[nH]c(-c2cc(C(C)(C)C)oc2C)c1C#N", "values": [{"measurement": "normalized growth", "setting": "locus YAR019C, strain CDC15, active compounds read low", "result": 0.949}, {"measurement": "normalized growth", "setting": "locus YBL105C, strain PKC1, active compounds read low", "result": 0.951}, {"measurement": "normalized growth", "setting": "locus YBR135W, strain CKS1, active compounds read low", "result": 0.952}, {"measurement": "normalized growth", "setting": "locus YBR136W, strain MEC1, active compounds read low", "result": 0.967}, {"measurement": "normalized growth", "setting": "locus YBR160W, strain CDC28, active compounds read low", "result": 0.955}, {"measurement": "normalized growth", "setting": "locus YDL017W, strain CDC7, active compounds read low", "result": 0.953}, {"measurement": "normalized growth", "setting": "locus YDL028C, strain MPS1, active compounds read low", "result": 0.966}, {"measurement": "normalized growth", "setting": "locus YDL101C, strain DUN1, active compounds read low", "result": 0.967}, {"measurement": "normalized growth", "setting": "locus YDL108W, strain KIN28, active compounds read low", "result": 0.937}, {"measurement": "normalized growth", "setting": "locus YDL132W, strain cdc53, active compounds read low", "result": 0.933}, {"measurement": "normalized growth", "setting": "locus YDL214C, strain PRR2, active compounds read low", "result": 0.847}, {"measurement": "normalized growth", "setting": "locus YDR052C, strain DBF4, active compounds read low", "result": 0.964}, {"measurement": "normalized growth", "setting": "locus YDR054C, strain cdc34, active compounds read low", "result": 0.934}, {"measurement": "normalized growth", "setting": "locus YDR226W, strain ADK1, active compounds read low", "result": 0.952}, {"measurement": "normalized growth", "setting": "locus YDR477W, strain SNF1, active compounds read low", "result": 0.835}, {"measurement": "normalized growth", "setting": "locus YER123W, strain YCK3, active compounds read low", "result": 0.834}, {"measurement": "normalized growth", "setting": "locus YER133W, strain GLC7, active compounds read low", "result": 0.867}, {"measurement": "normalized growth", "setting": "locus YFL009W, strain cdc4, active compounds read low", "result": 0.962}, {"measurement": "normalized growth", "setting": "locus YFL029C, strain CAK1, active compounds read low", "result": 0.928}, {"measurement": "normalized growth", "setting": "locus YFR003C, strain YPI1, active compounds read low", "result": 0.95}, {"measurement": "normalized growth", "setting": "locus YFR019W, strain FAB1, active compounds read low", "result": 0.943}, {"measurement": "normalized growth", "setting": "locus YFR028C, strain CDC14, active compounds read low", "result": 0.979}, {"measurement": "normalized growth", "setting": "locus YGR040W, strain KSS1, active compounds read low", "result": 0.847}, {"measurement": "normalized growth", "setting": "locus YGR052W, strain FMP48, active compounds read low", "result": 0.833}, {"measurement": "normalized growth", "setting": "locus YGR092W, strain DBF2, active compounds read low", "result": 0.78}, {"measurement": "normalized growth", "setting": "locus YHR030C, strain SLT2, active compounds read low", "result": "0.542 (active)"}, {"measurement": "normalized growth", "setting": "locus YHR079C, strain IRE1, active compounds read low", "result": 0.86}, {"measurement": "normalized growth", "setting": "locus YHR082C, strain KSP1, active compounds read low", "result": 0.818}, {"measurement": "normalized growth", "setting": "locus YHR205W, strain SCH9, active compounds read low", "result": 0.908}, {"measurement": "normalized growth", "setting": "locus YIL147C, strain SLN1, active compounds read low", "result": 0.954}, {"measurement": "normalized growth", "setting": "locus YJL095W, strain BCK1, active compounds read low", "result": 0.744}, {"measurement": "normalized growth", "setting": "locus YJL128C, strain PBS2, active compounds read low", "result": 0.894}, {"measurement": "normalized growth", "setting": "locus YJL157C, strain FAR1, active compounds read low", "result": 0.883}, {"measurement": "normalized growth", "setting": "locus YJR016C, strain ILV3, active compounds read low", "result": 0.946}, {"measurement": "normalized growth", "setting": "locus YJR066W, strain TOR1 (second series), active compounds read low", "result": 0.897}, {"measurement": "normalized growth", "setting": "locus YJR066W, strain TOR1, active compounds read low", "result": 0.789}, {"measurement": "normalized growth", "setting": "locus YKL048C, strain ELM1, active compounds read low", "result": 0.949}, {"measurement": "normalized growth", "setting": "locus YKL067W, strain YNK1, active compounds read low", "result": 0.846}, {"measurement": "normalized growth", "setting": "locus YKL101W, strain HSL1, active compounds read low", "result": 0.914}, {"measurement": "normalized growth", "setting": "locus YKL193C, strain SDS22, active compounds read low", "result": 0.948}, {"measurement": "normalized growth", "setting": "locus YKL203C, strain TOR2, active compounds read low", "result": 0.908}, {"measurement": "normalized growth", "setting": "locus YLR113W, strain HOG1, active compounds read low", "result": "0.776 (active)"}, {"measurement": "normalized growth", "setting": "locus YLR133W, strain CKI1, active compounds read low", "result": 0.888}, {"measurement": "normalized growth", "setting": "locus YLR403W, strain SFP1, active compounds read low", "result": 0.885}, {"measurement": "normalized growth", "setting": "locus YML070W, strain DAK1, active compounds read low", "result": 0.879}, {"measurement": "normalized growth", "setting": "locus YMR001C, strain CDC5, active compounds read low", "result": 0.945}, {"measurement": "normalized growth", "setting": "locus YMR205C, strain PFK2 (second series), active compounds read low", "result": 0.888}, {"measurement": "normalized growth", "setting": "locus YMR277W, strain FCP1, active compounds read low", "result": 0.938}, {"measurement": "normalized growth", "setting": "locus YNL006W, strain LST8, active compounds read low", "result": 0.947}, {"measurement": "normalized growth", "setting": "locus YNL020C, strain ARK1, active compounds read low", "result": 0.892}, {"measurement": "normalized growth", "setting": "locus YNL161W, strain CBK1, active compounds read low", "result": 0.948}, {"measurement": "normalized growth", "setting": "locus YNL183C, strain NPR1, active compounds read low", "result": 0.815}, {"measurement": "normalized growth", "setting": "locus YNL207W, strain RIO2, active compounds read low", "result": 0.937}, {"measurement": "normalized growth", "setting": "locus YNL222W, strain SSU72, active compounds read low", "result": 0.944}, {"measurement": "normalized growth", "setting": "locus YNL307C, strain MCK1 (second series), active compounds read low", "result": 0.89}, {"measurement": "normalized growth", "setting": "locus YOL078W, strain AVO1, active compounds read low", "result": 0.943}, {"measurement": "normalized growth", "setting": "locus YOL136C, strain PFK27, active compounds read low", "result": 0.906}, {"measurement": "normalized growth", "setting": "locus YOR061W, strain CKA2, active compounds read low", "result": 0.909}, {"measurement": "normalized growth", "setting": "locus YOR119C, strain RIO1, active compounds read low", "result": 0.83}, {"measurement": "normalized growth", "setting": "locus YOR231W, strain MKK1, active compounds read low", "result": 0.847}, {"measurement": "normalized growth", "setting": "locus YOR329C, strain SCD5, active compounds read low", "result": 0.948}, {"measurement": "normalized growth", "setting": "locus YPL031C, strain PHO85, active compounds read low", "result": 0.824}, {"measurement": "normalized growth", "setting": "locus YPL153C, strain RAD53, active compounds read low", "result": 0.819}, {"measurement": "normalized growth", "setting": "locus YPL204W, strain HRR25, active compounds read low", "result": 0.818}, {"measurement": "normalized growth", "setting": "locus YPL209C, strain IPL1, active compounds read low", "result": 0.959}, {"measurement": "normalized growth", "setting": "locus YPL256C, strain CLN2, active compounds read low", "result": "0.814 (active)"}, {"measurement": "normalized growth", "setting": "locus YPR025C, strain CCL1, active compounds read low", "result": 0.948}, {"measurement": "normalized growth", "setting": "locus YPR106W, strain ISR1, active compounds read low", "result": 0.947}, {"measurement": "normalized growth", "setting": "locus YPR111W, strain DBF20, active compounds read low", "result": 0.94}, {"measurement": "normalized growth", "setting": "strain NNK1, active compounds read low", "result": 0.943}, {"measurement": "normalized growth", "setting": "strain TSCII, active compounds read low", "result": 0.925}]}]}
